This is an account of results in PubChem BioAssay AID1851 (National Center for Advancing Translational Sciences (NCATS), 2009).

Out of some 16,000 compounds screened, about 5,800 (36%) were called active. Another 23% or so got no clear call; they are omitted. The list shows a part of the results. A number with no mark means an inactive call. Calls follow the shape of the dose curve; as a rule, active = well fitted curve in the direction sought with a large enough effect; inconclusive = small, poorly fitted or top-dose-only effect, or effect the other way; inactive = no such curve, though single readings can be large or run the other way.
% is scaled to controls: 0 for no effect and ±100 for the full control effect.

Sequence of Cytochrome P450 2C19 (Homo sapiens) (P33261 whole entry, looked up): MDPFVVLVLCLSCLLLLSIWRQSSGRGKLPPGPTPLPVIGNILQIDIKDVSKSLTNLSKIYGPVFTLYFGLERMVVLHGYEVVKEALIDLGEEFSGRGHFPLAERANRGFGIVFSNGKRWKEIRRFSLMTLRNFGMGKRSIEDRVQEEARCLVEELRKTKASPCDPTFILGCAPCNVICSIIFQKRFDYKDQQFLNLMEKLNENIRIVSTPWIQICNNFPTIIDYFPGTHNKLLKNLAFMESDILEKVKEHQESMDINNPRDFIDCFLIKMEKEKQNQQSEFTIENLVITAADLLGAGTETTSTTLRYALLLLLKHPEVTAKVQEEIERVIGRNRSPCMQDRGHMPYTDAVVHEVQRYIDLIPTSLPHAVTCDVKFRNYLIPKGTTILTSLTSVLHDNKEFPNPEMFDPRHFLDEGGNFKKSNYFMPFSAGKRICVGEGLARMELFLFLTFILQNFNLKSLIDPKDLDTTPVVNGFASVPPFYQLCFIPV

The experiment addresses Cytochrome P450 2C19 (Homo sapiens) (UniProt P33261). Kind of experiment: Cytochrome panel assay with activity outcomes. As to conditions: recombinant CYP, pro-luciferin dealkylation, luminescence, p450-cyp2c19; series mostly up to 57.1 µM.
As a reminder, the AC50 is the concentration giving half of the maximal activity seen. Consider `COc1ccc(-n2c(=O)c(-c3cn(C)c4ccccc34)nc3cnc(OC)nc32)cc1`, for which the AC50 result was “inactive”.
Consider `O=C(N/N=C/c1cccnc1)c1ccc([N+](=O)[O-])cc1`, for which the AC50 result is “inactive”.
For `CC(=O)N[C@@H](Cc1c[nH]c2ccccc12)C(=O)OCc1cc(C(F)(F)F)cc(C(F)(F)F)c1`, the AC50 entry was “inactive”.
Still for that read-out and setting: the value for `COc1ccc(C(=O)Nc2ccc(NC(=O)c3ccco3)c(Cl)c2)cc1OC` was “inactive”; that for `Cc1cc(N2CCOCC2)ccc1/C=C1\SC(=O)N(C(C)C)C1=O` was 10 µM (active); that for `Nc1[nH]nc2nc3ccccc3nc12` was 0.631 µM (active).
For `O=C(O)c1cc2ccccc2c(Cc2cc3ccccc3c(C(=O)O)c2O)c1O` (tested in a mixture with another compound), the activity, negative = inhibition is -22.9% [at 25.6 µM].
The same measure, in the same setting: the value for `CC[C@H]1CC[C@H]2[C@@H]3CC=C4C[C@H](OC(C)=O)[C@@H](N)C[C@@]4(C)[C@H]3CC[C@@]12C` was 22.6% [at 11.4 µM].
In the case of `C#CCCCO/N=C1/C[C@@H](O)[C@@H](O)[C@@H]2[C@@H]3C(=O)N(C4CCCCC4)C(=O)[C@H]3CC[C@H]12`, the activity, negative = inhibition was 4.77% [at 11.4 µM].
Still for that read-out and setting: the value for `C[C@@H]1/C=C\CC(=O)OC[C@H](C)C(=O)N2CCC[C@@H]2C(=O)OC1` was 72.6% [at 11.4 µM]; that for `O=C(NNS(=O)(=O)c1ccccc1)c1cccnc1` was 9.95% [at 11.4 µM].
Take `CCOC(=O)c1c(-c2ccccc2)csc1NC(=O)c1cccc(N2C(=O)CCC2=O)c1`: the AC50 was 3.55 µM (active).
The same measure, in the same setting: the value for `O=C(Nc1ccccc1)N1CC2(CCN(C(=O)c3ccco3)CC2)C1` was “inactive”.
As to `Cc1ccccc1C(=O)Nc1ccc(N2CCOCC2)nc1`, the AC50 entry was “inactive”.
`COc1ccc(NC(=O)CCNS(=O)(=O)c2ccc3c(c2)CCC(=O)N3)cc1`: the AC50 entry is “inactive”.
The same measure, in the same setting: the value for `CCOC(=O)C1=C(c2ccccc2)OC(N)=C(C#N)C1c1ccc(Cl)s1` (stereo not drawn) was 0.398 µM (active); that for `O=C(c1ccncc1)N1CCC2(CCCN(C(c3ccccc3)c3ccccc3)C2)CC1` was 10 µM (active); that for `COc1ccccc1C(=O)NCCn1cc(SCC(=O)Nc2nnc(C)s2)c2ccccc21` was 8.91 µM (active).
On to `CSc1ccc(CNc2ccc(Cl)cc2)cc1`, for which the concentration at half-maximal activity (AC50) is 0.02 µM (active).
Still for that read-out and setting: under `CCCCN1CSC(=S)N(Cc2ccccc2)C1` stands 1.26 µM (active); under `CC(C)CC1NC(=S)N(C2CCCCC2)C1=O` (stereo not drawn), 7.94 µM (active).
In the case of `COc1cc(/C=C(/NC(=O)c2ccccc2Cl)C(=O)O)cc(OC)c1OC`, the AC50 entry was “inactive”.
Turning to `COc1ccc(Oc2ncc3nc(C)c(=O)n(C)c3n2)cc1`, the AC50 result was “inactive”.
Same read-out and setting: under `FC(F)(F)c1ccccc1-c1ccc2ncnc(NC3CC3)c2c1` stands 2 µM (active).
Same read-out and setting: the value for `Cc1nccn1C[C@@H]1CCc2c(c3ccccc3n2C)C1=O` was “inactive”; that for `O=S(=O)(C=C(c1ccccc1)c1ccccc1)c1ccccc1` was 2.82 µM (active); that for `CCCc1cc2c(cc1NC(=O)c1ccc(Br)cc1)OCO2` was 0.0794 µM (active).
The same measure, in the same setting: under `C=CCOc1c2ccc(C(=O)NC3CCCc4ccccc43)cc2nn1C` (stereo not drawn) stands “inactive”; under `COc1cc(NC(=O)c2cc3ccccc3o2)c(OC)cc1Br`, “inactive”.
Turning to `Cc1cc(C)c(C#N)c(OCC(=O)c2ccc(Br)cc2)n1`, the concentration at half-maximal activity (AC50) is 3.16 µM (active).
For `N=C1C(c2nc(-c3ccc(F)cc3)cs2)=C(O)CN1CCCN1CCOCC1`, the concentration at half-maximal activity (AC50) is 25.1 µM (active).
The same measure, in the same setting: the value for `CN(C)c1ncc2ncc(=O)n(CCc3ccccc3)c2n1` was 2 µM (active); that for `O=C(C1CCN(S(=O)(=O)c2cccc3nsnc23)CC1)N1CCCc2ccccc21` was 2 µM (active).
For the molecule `CN1CCN(CC(=O)N2c3ccccc3C(=O)Nc3cccnc32)CC1`, the AC50 entry is “inactive”.
Same read-out and setting: under `COC(=O)Nc1nc2ccc(C(=O)c3ccccc3)cc2[nH]1` stands “inactive”; under `O=C(NC1CCCC1)c1cccnc1N1CCCCCC1`, 8.91 µM (active).
Regarding `O[C@@](CCN1CCCCC1)(c1ccccc1)C1CCCCC1`, the AC50 result was “inactive”.
For the molecule `O=c1c(-c2cccs2)nc2cnc(N3CCNCC3)nc2n1Cc1cccs1`, the AC50 was 5.01 µM (active).
For `C=CCN(CC=C)C(=S)Nc1ccccc1`, the AC50 result was “inactive”.
`O=S(=O)(NCc1cc(-c2ccccc2)no1)c1ccc(Cl)cc1`: the AC50 is 0.708 µM (active).
`CC(C)=CCc1c(C)nc2ccccc2c1C(=O)O`: the AC50 entry is “inactive”.
As to `CCS(=O)(=O)N1CCC(C(=O)NCc2ccccc2OC)CC1`, the AC50 was 39.8 µM (active).
Still for that read-out and setting: under `CCn1c2ccc(Cl)cc2c2nc3ccccc3nc21` stands 14.1 µM (active).
On to `O=C1OCCC1Sc1nnnn1-c1ccccc1` (stereo not drawn), for which the concentration at half-maximal activity (AC50) is 22.4 µM (active).
Same read-out and setting: the value for `CN(C)CCN(Cc1cccs1)c1ccccn1` was “inactive”.
Same read-out and setting: under `NC(=O)c1ccc(C2SCC(=O)N2Cc2ccccc2)cc1` (stereo not drawn) stands 10 µM (active).
In the case of `CN(C)C[C@H]1CCC2=C(C1=O)C(c1ccc(Cl)c(Cl)c1)C1=C(CC[C@H](CN(C)C)C1=O)O2`, the activity, negative = inhibition was 13.9% [at 11.4 µM].
Take `O=C(N[C@@H](c1ccccc1)[C@@H]1C[C@H]1C(=O)NCc1ccccn1)OCc1ccccc1`: the AC50 is 7.94 µM (active).
Turning to `CCc1ccccc1NC(=O)CSc1nc(-c2ccccc2)nn1C(=O)c1cccc([N+](=O)[O-])c1`, the half-maximal activity concentration (AC50) was 0.398 µM (active).
The same measure, in the same setting: the value for `COC(=O)c1nn(-c2ccccc2)c(-c2ccccc2)c1C(=O)c1ccccc1` was 8.91 µM (active).
Same read-out and setting: under `Cc1ccccc1C(C(=O)NC1CCCC1)N(C(=O)Cc1cccs1)c1ccc2c(c1)OCCO2` (stereo not drawn) stands 14.1 µM (active); under `Cn1cc(-c2nc3cncnc3n(Cc3ccc(F)cc3)c2=O)c2ccccc21`, “inactive”.
Still for that read-out and setting: under `CCOC(=O)CN1C(=O)Nc2ccc(Br)cc2C1c1ccccc1` (stereo not drawn) stands 3.98 µM (active).
In the case of `CN(C)CC/C=C1\c2ccccc2COc2ccccc21`, the AC50 entry was “inactive”.
With `N=C(N)SCCc1cnc[nH]1`, the AC50 entry was “inactive”.
Same read-out and setting: under `Fc1cccc(/C=N\N=C/c2cccc(F)c2)c1` stands “inactive”; under `CC1(C)CC(=O)C(C=NCCN2CCN(C(=S)Nc3ccc(F)cc3)CC2)=C(O)C1`, 10 µM (active); under `COc1ccc(Oc2c(C=O)c3ccccc3n2C)cc1`, 2.82 µM (active).
In the case of `COc1ccc(C(C(=O)NCc2ccccc2)N(Cc2cccs2)C(=O)c2cnccn2)cc1` (stereo not drawn), the half-maximal activity concentration (AC50) is 7.08 µM (active).
Regarding `O=C1CC[C@H](N2C(=O)c3ccccc3C2=O)C(=O)N1`, the AC50 entry is “inactive”.
In the case of `Cc1ccsc1/C=N/Nc1nc(Cl)c(Cl)cc1Cl`, the half-maximal activity concentration (AC50) was 7.94 µM (active).
On to `CC(C)n1nnnc1-c1cc(Cl)cc(Cl)c1`, for which the AC50 is 7.94 µM (active).
With `CC(O)CN(CCC(N)=O)CCC(N)=O` (stereo not drawn), the AC50 entry is “inactive”.
On to `Cc1nn(CC(=O)NCCN2CCOCC2)c(C)c1[N+](=O)[O-]`, for which the AC50 result was “inactive”.
As to `CCOc1ccc(N2C(=O)C3C4C=CC(CC4)C3C2=O)c([N+](=O)[O-])c1` (stereo not drawn), the half-maximal activity concentration (AC50) is 3.98 µM (active).
For `CC#CCOC(=O)c1c(C)nc2sc3c(c2c1N)CC[C@@H](O)C3`, the half-maximal activity concentration (AC50) was 25.1 µM (active).
On to `Cc1cc2c(c(=O)o1)[C@@H](O)[C@H]1O[C@@H]1C2=O`, for which the activity, negative = inhibition was -1.32% [at 11.4 µM].
Take `COc1cc(C(=O)Nc2cc(C(F)(F)F)ccc2Cl)cc(OC)c1OC`: the AC50 was 22.4 µM (active).
On the same count and under the same terms, under `NC[C@H](O)C1CCCCCCC1` stands “inactive”; under `COCCNc1nc(-c2ccccc2CN(C)C)nc2ccccc12`, “inactive”; under `NC(=Nc1ccccc1)NC(=O)c1nc(Cl)c(N)nc1N`, “inactive”.
The same measure, in the same setting: under `COC(=O)[C@H]1C[C@@H]1[C@H](NC(=O)OCc1ccccc1)c1ccccc1` stands 3.16 µM (active); under `COc1ccc(CC(=O)N2CCN(c3ccc(C4=NNC(=O)CC4C)cc3)CC2)cc1` (stereo not drawn), “inactive”; under `CC(C)(C)c1ccc(O)c(CN(Cc2cc(C(C)(C)C)ccc2O)C2CCCCC2)c1`, 1.58 µM (active).
Same read-out and setting: under `CC1CCN(CCOc2cc(Cl)ccc2Cl)CC1` stands 7.08 µM (active); under `COCCn1c(=O)c(-c2cn(C)c3ccccc23)nc2cnc(Oc3cccc(Cl)c3)nc21`, “inactive”.
Turning to `COCCCNC(=O)C(=O)N/N=C/c1ccc(OCC(=O)Nc2cccc(Cl)c2C)c(OC)c1`, the AC50 was 31.6 µM (active).
Same read-out and setting: under `N#Cc1cc2nc(O)c(O)nc2cc1[N+](=O)[O-]` stands “inactive”; under `O=C1Oc2ccccc2C2(O)C3CCCCCC3C12` (stereo not drawn), 1.41 µM (active).
The same measure, in the same setting: the value for `COCCn1c(=O)c(C)nc2cnc(Nc3cccc(OC)c3)nc21` was “inactive”; that for `Cn1c(=O)n(C)c2cc([N+](=O)[O-])c(N3CCN(C(=O)c4ccccc4Cl)CC3)cc21` was 17.8 µM (active).
Same read-out and setting: the value for `COc1ccc(NC(=O)CC2C(=O)N(c3cccc(OC)c3)C(=O)N2C2CCCCC2)cc1` (stereo not drawn) was 8.91 µM (active); that for `COC(=O)c1ccccc1NC(=O)c1cc2nc(C3CC3)cc(C(F)(F)F)n2n1` was “inactive”.
Consider `O=C(O)CSCCc1ccccc1`, for which the activity, negative = inhibition is 6.64% [at 11.4 µM].
With `CCCn1nc(C(=O)NCC(C)(C)N2CCOCC2)c2ccccc2c1=O`, the concentration at half-maximal activity (AC50) is 17.8 µM (active).
`COc1ccccc1N1CCN(C[C@@H](C(=O)NC(C)(C)C)c2ccccc2)CC1`: the AC50 entry is “inactive”.
Still for that read-out and setting: the value for `CN(C)C(=O)c1ccc(-c2nc(NC3CCNCC3)c3ccccc3n2)cc1` was “inactive”.
Same read-out and setting: the value for `O=C(COc1ccccc1Cl)NC(=S)Nc1cccc(NC(=O)c2ccccc2Cl)c1` was 0.631 µM (active).
As for `Cn1cc[nH]c1=S`, the activity, negative = inhibition was -32.6% [at 25.6 µM].
On to `CN(C)CCn1c(C(=O)O)cc2ccccc21`, for which the AC50 entry is “inactive”.
The same measure, in the same setting: under `COc1ccc(Oc2ncc3nc(-c4cccs4)c(=O)n(Cc4cccc(OC)c4)c3n2)cc1` stands “inactive”.
On the same count and under the same terms, the value for `CC(C)(C)CC(C)(C)c1ccc(OCOCCOCCO)c(Cc2cc(C(C)(C)CC(C)(C)C)cc(Cc3cc(C(C)(C)CC(C)(C)C)ccc3OCOCCOCCO)c2OCOCCOCCO)c1` was “inactive”; that for `N[C@@H](CS(=O)O)C(=O)O` was “inactive”.
Same read-out and setting: under `COc1ccc(C(=O)n2c(SC)nc3cc4c(cc32)OCCO4)cc1` stands 10 µM (active); under `COc1cccc2c1C(=O)c1c(O)c3c(c(O)c1C2=O)C[C@](O)(C(=O)CO)C[C@H]3O[C@@H]1C[C@H](N)[C@H](O)[C@H](C)O1`, “inactive”.
For `CN(C)C(=O)c1ccc(-c2nc(Nc3ccc(F)cc3)c3ccccc3n2)cc1`, the concentration at half-maximal activity (AC50) is 31.6 µM (active).
With `CCCCCCCCCCCCCCC[C@H](O)[C@H](N)CO`, the AC50 result is “inactive”.
The same measure, in the same setting: under `Cc1ccc(SCC(=O)Nc2cccc(NC(=O)c3ccco3)c2)cc1` stands 7.08 µM (active); under `COC(=O)c1cc(NC(=O)CC2NC3CCCCC3NC2=O)cc(C(=O)OC)c1` (stereo not drawn), “inactive”.
As to `Clc1ccccc1-c1nc(-c2ccccc2)n[nH]1`, the AC50 is 17.8 µM (active).
On the same count and under the same terms, the value for `CCCCn1c(SCC(=O)N2CCCC2)nc2c1c(=O)n(C)c(=O)n2C` was “inactive”; that for `COc1ccc(-n2c(=O)c(C)nc3cnc(N4CCOCC4)nc32)cc1` was “inactive”.
Same read-out and setting: under `Cc1cc(-c2cc(C)c(O)c(C(C)(C)C)c2)cc(C(C)(C)C)c1O` stands 1 µM (active).
Same read-out and setting: under `CCNc1ncc2nc(-c3cc(F)cc(F)c3)c(=O)n(C[C@H]3CCCO3)c2n1` stands “inactive”.
For the molecule `Cc1ccc(N=CC2=C(O)CC(c3ccco3)CC2=O)cc1` (stereo not drawn), the concentration at half-maximal activity (AC50) is 7.94 µM (active).
Same read-out and setting: the value for `COCCN1C(=O)c2ccccc2C(C(=O)Nc2ccc3c(c2)OCCO3)C1c1ccc(F)cc1` (stereo not drawn) was 28.2 µM (active); that for `Cc1ccc(C(=O)NC2CCCCCC2)cc1N1CCCC1=O` was “inactive”.
`FC(F)(F)c1ccccc1-c1nc(NCc2cccnc2)c2ccccc2n1`: the AC50 is 3.98 µM (active).
